Hit rate of the full screen: of about 330,000 compounds, about 4,200 (1.3%) were called active. Entries that show only a call come without a potency. Another 6% or so got no clear call; they are omitted. Calls follow the shape of the dose curve; as a rule, active = well fitted activation curve with a large enough effect; inconclusive = small, poorly fitted or top-dose-only effect; inactive = no such curve, though single readings can be large or run the other way. Only a selection was taken, and actives are over-represented in it overall.
Potency is read from the fitted curve at half-maximal effect.

The assay in a line: qHTS screen for small molecules that induce genotoxicity in human embryonic kidney (HEK293T) cells expressing luciferase-tagged ELG1. Also: nearly all actives have a fitted effect of over 60% in size. To be noted: HEK293T ELG1-luciferase reporter, luminescence, 16 h; series mostly up to 46 µM. A digest of the protocol: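 DMSO vehicle served as control against compound-treated ELG1-luciferase HEK293T cells; exposure lasted 16 hr at 37 °C and 5% CO2, followed by ONE-Glo luminescence detection after 30 min.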
For orientation: Quantitative high-throughput screening tests each substance at several concentrations.
With `O=C(COC(=O)CNC(=O)c1ccccc1F)NCC(F)(F)F`, the Potency result was “inactive”.
For `O=C(Nc1ccccc1N1CCN(c2ccccc2)CC1)c1cccc(F)c1` the value was “inactive”; for `Cc1cc(C)nc(Nc2n[nH]c(-c3ccccc3N)n2)n1`, 2.31 µM (active); for `CSc1ccccc1NC(=O)c1cnc2sc(C)cn2c1=O`, 3.26 µM (active).
Turning to `CCc1ccc(NC2Nc3cc(C)nn3S2)cc1` (stereo not given), the Potency was 9.2 µM (active).
Then `COc1ccc(N(Cc2ccccc2)S(=O)(=O)c2cccc(C(=O)O)c2)cc1`, with “inactive”; and `Cc1ncc(CC(=O)n2cc(C(=O)c3cc(Cl)ccc3O)cn2)s1`, with “inactive”; and `Cc1cc([N+](=O)[O-])ccc1NC(=O)C1CCCO1` (stereo not given), with “inactive”.
For `Cc1ccc2c(c1)C1C[N+](C)(CC(=O)c3ccccc3)CCC1N2C(=O)c1ccccc1Cl` (stereo not given) the value was “inactive”; for `CC(C)C(=O)Nc1cccc(C(=O)Nc2ccc3c(c2)OCO3)c1`, 6.51 µM (active).
For `Cc1c(C(=O)Nc2cccc(S(=O)(=O)N3CCOCC3)c2)oc2ccccc12` the value was “inactive”; for `CCOc1cccc(=O)c2c(C)n(CC3CCCO3)c(C)c12` (stereo not given), “inactive”; for `O=C1C=CN2CCCC2CC1` (stereo not given), “inactive”.
On to `COc1ccc2sc(-c3ccc(N(C)C)cc3)c(-c3ccc4cc[nH]c4c3)c2c1`, for which the Potency entry was “inactive”.
Then `Cc1csc(NC(=O)c2ccc(-c3ccc(Cl)cc3Cl)o2)n1`, with “inactive”; and `COc1ccc(-c2csc(-c3cccs3)n2)cc1OC`, with 16.4 µM (active); and `CSc1ncccc1C(=O)Nc1cccc(S(=O)(=O)N2CCOCC2)c1`, with “inactive”.
In the case of `COC(=O)c1oc2ccc(Br)cc2c1NC(C)=O`, the Potency entry is “inactive”.
Then `O=c1c2ccccc2nc(N/N=C/c2ccccc2)n1O`, with “inactive”.
For `COc1cc(/C=C/C(=O)Nc2ccc(OC)c(S(=O)(=O)N3CCOCC3)c2)ccc1OCC#N` the value was “inactive”.
Then `CCOC(=O)CCCCCC(=O)Nc1ccc2c(c1)CC(=O)N([C@@H](C)CO)C[C@H](C)[C@@H](CN(C)Cc1ccccc1)O2`, with “inactive”; and `Nc1ccc(C(=O)NCc2ccccc2)cc1`, with “inactive”; and `O=C(Nc1cc(S(=O)(=O)N2CCOCC2)ccc1N1CCOCC1)c1c(F)cccc1Cl`, with “inactive”.
As to `O=C(COC(=O)c1n[nH]c2ccccc12)Nc1ccccc1Br`, the Potency entry is “inactive”.
On to `COc1ccc(-c2cc(=O)c3c(O)cc(O[C@@H]4O[C@H](CO[C@@H]5O[C@@H](C)[C@H](O)[C@@H](O)[C@H]5O)[C@@H](O)[C@H](O)[C@H]4O)cc3o2)cc1O`, for which the Potency entry was “inactive”.
For `O=C(CCc1ccc(S(=O)(=O)N2CCOCC2)cc1)OCC(=O)c1ccc(Br)cc1` the value was “inactive”; for `Oc1ccc(/C=N/NC2=NCCCCC2)c(O)c1`, 7.31 µM (active); for `COC(=O)[C@]1(C)N[C@H](CN(C)C(=O)c2ccc(C(C)(C)C)cc2)[C@@H]2C(=O)N(C)C(=O)[C@@H]21`, “inactive”.
For `COc1ccc(NC(=O)c2sc(N)nc2-c2ccccc2)cc1` the value was “inactive”.
For `CC(=O)Oc1ccc(NC(=O)CCC2CCCCC2)c(C(=O)O)c1` the value was “inactive”; for `CCN(CC)S(=O)(=O)c1ccc(N2CCCC2)c(NC(=O)c2ccc([N+](=O)[O-])o2)c1`, “inactive”; for `O=C1/C(=C\Nc2ccccc2)CCN1c1ncccn1`, 11.6 µM (active).
Consider `O=C(CN1C(=O)NC2(CCCCCC2)C1=O)Nc1ccc([N+](=O)[O-])cc1`, for which the Potency entry is “inactive”.
Regarding `C/C(=N\NC(=O)Cc1ccc(Cl)cc1)c1ccccn1`, the Potency is 9.2 µM (active).
For `COc1ccc(CCOC2OC(CO)C(OC(=O)/C=C/c3ccc(O)c(OC)c3)C(O[C@H]3O[C@@H](C)[C@H](O)[C@@H](O)[C@H]3O)C2O)cc1O` (stereo not given in full) the value was “inactive”; for `CC1(C)C[C@H]2C3=CCC4[C@@]5(C)CC[C@H](O)[C@](C)(CO)C5CC[C@@]4(C)[C@]3(C)C[C@@H](O)[C@@]2(CO)[C@@H](O)[C@@H]1O` (stereo not given in full), “inactive”.
For `Cn1cccc1C(=O)OCC(=O)c1ccc(Br)s1` the value was “inactive”.
For `COc1ccc(-n2nnnc2CNC(=O)c2ccc3ccccc3c2)cc1` the value was “inactive”.
On to `O=C(COC(=O)c1cccnc1Cl)NC(=O)NC1CCCCC1`, for which the Potency result was “inactive”.
Then `COc1ccc(Br)cc1C(=O)NC(=S)Nc1cc(-c2nc3ccccc3[nH]2)ccc1C`, with “inactive”; and `Cc1ccn2cc(-c3nonc3C)cc2c1`, with 23.1 µM (active).
For `COc1ccc2nc(NC(=O)NC3CCCCC3)sc2c1` the value was “inactive”; for `C=CCSc1nnc(NC(=O)c2ccc(NC(C)=O)cc2)s1`, “inactive”.
Then `CC(C)CC1(C)NC(=O)N(CC(=O)Nc2ccc3c(c2)OCCO3)C1=O` (stereo not given), with “inactive”; and `O=C(NC(=S)Nc1ccc(Br)cc1F)C1CCCCC1`, with “inactive”; and `CCC(=O)N1CCCc2ccccc21`, with “inactive”.
On to `CC(C)/C=N/NC(=O)c1cc(Br)ccc1O`, for which the Potency result was “inactive”.
Then `CCN(C[C@H]1N[C@@](Cc2ccccc2)(C(=O)OC)[C@H]2C(=O)N(Cc3ccccc3)C(=O)[C@@H]12)C(=O)c1ccc(C)cc1`, with “inactive”.
In the case of `CCN(CC)c1ccc(/C=N/NC(=O)CNC(=O)c2cccnc2)cc1`, the Potency result is “inactive”.
For `Cc1ccc(Oc2nc(-c3ccccn3)nc3ccccc23)cc1` the value was “inactive”; for `COc1cc2c(cc1OC)/C(=C/C(=O)c1ccc(NC(C)=O)cc1)NCC2`, “inactive”; for `Cc1ccnc(SCC(=O)Nc2cccc(S(=O)(=O)N3CCOCC3)c2)n1`, “inactive”.
Then `C=CC[C@H](CC(=O)NCCO)C(=O)N[C@@H](COC(=O)[C@@H](CC=C)Cc1ccc(F)cc1)Cc1c[nH]c2ccccc12`, with “inactive”; and `Cc1ccc(-n2c(C)cc(C(=O)CSc3nnc4ccccn34)c2C)cc1`, with 5.17 µM (active).
Then `CC(C)NC(=O)Nc1cccc2c1O[C@@H](CN(C)S(=O)(=O)c1ccc(F)cc1)[C@@H](C)CN([C@H](C)CO)C2=O`, with “inactive”.
In the case of `Fc1ccc2nc(N3CCCCC3)sc2c1`, the Potency is 7.31 µM (active).
For `COc1ccc(CN2C(CC(=O)Nc3cccnc3)c3ccc(C(F)(F)F)cc3S2(=O)=O)cc1` (stereo not given) the value was “inactive”; for `COc1ccc(Nc2nc(NCc3ccco3)nc(N/N=C/c3ccccc3Cl)n2)cc1`, “inactive”.
For `COc1ccc(C2=Nn3c(nnc3-c3ccccc3OC)SC2)cc1OC1CCCC1`, the Potency result was “inactive”.
For `Cc1ccc(C(=O)NNC(=O)c2ccncc2)cc1S(=O)(=O)N1CCCCC1` the value was “inactive”; for `O=C(c1noc2c1CCCC2)N1CCc2ccccc2C1`, 20.6 µM (active); for `Cc1cccc2c1N(CCOc1ccccc1)C(=O)C2=O`, “inactive”.
Then `COc1cccc(NC(=O)CSc2nnc(C3CCCCC3)n2N)c1`, with “inactive”.
For `COc1ccc(NS(=O)(=O)c2cc(NC(=O)c3ccc(S(=O)(=O)N(C)C)cc3)ccc2N2CCOCC2)cc1` the value was “inactive”; for `O=C(c1ccc(F)cc1)n1c(=S)nc2ccccn21`, 0.651 µM (active); for `O=C(NCc1ccccc1Cl)c1csc2c1CCCCC2`, “inactive”.
With `CCCOc1ccccc1-c1nc(SCCC(=O)O)n[nH]1`, the Potency result was “inactive”.
On to `O=C(OCC(=O)N1CCCCC1)c1ccc(OC(F)(F)F)cc1`, for which the Potency result is “inactive”.
Then `COc1ccccc1-c1nnc(NC(=O)c2ccc3ncsc3c2)o1`, with “inactive”; and `COc1cc(C(=O)OCc2cc(=O)n3ccsc3n2)ccc1OC(C)C`, with “inactive”.
For `CN[C@H](C(=O)NC[C@H]1O[C@@H](n2cnc3c(N)ncnc32)[C@H](O)[C@@H]1O)[C@@H](C)OCc1ccccc1` the value was “inactive”; for `C/C(=N\O)C1(C)N(O)C(C)(C)C(c2ccc(Br)cc2)=[N+]1[O-]` (stereo not given), “inactive”.
For `CCSc1ccccc1C(=O)Nc1ccc2c(c1)OCO2` the value was “inactive”; for `CCCc1cc(=O)oc2c(C)c(OCC(=O)Nc3ccccn3)ccc12`, 5.17 µM (active); for `C=CCn1c(SCc2c(C)noc2C)nc2sc3c(c2c1=O)CCC(C)C3` (stereo not given), “inactive”.
In the case of `Nc1ccc(S(=O)(=O)Nc2nccc(/C=C/c3ccc(Br)s3)n2)cc1`, the Potency result was “inactive”.
Take `Cc1cc(C(=O)NNC(=O)c2ccccc2O)c(C)o1`: the Potency entry was “inactive”.
Regarding `Cc1cc(=O)oc2cc(OCC3CC(c4ccccc4Cl)=NO3)ccc12` (stereo not given), the Potency was 7.94 µM (active).
For `Nc1cccc(CCc2nc3ccccc3[nH]2)c1` the value was “inactive”.
Regarding `CC[C@]12c3[nH]c4ccc(Cl)cc4c3CCN1C(=O)[C@@H](CC(=O)NCCCOC)C[C@@H]2C(=O)N1CCN(C(=O)c2ccco2)CC1`, the Potency result is “inactive”.
With `Cc1ccc(S(=O)(=O)N2CCN(C(=O)COC(=O)CNC(=O)c3ccc(C(C)(C)C)cc3)CC2)c(C)c1`, the Potency entry was “inactive”.
For `O=c1c2c(nc3cc(-c4cccc(Cl)c4)[nH]n13)CCCC2` the value was 0.517 µM (active).
For `Cc1cccc(S(=O)(=O)CC(=O)Nc2nc(-c3ccccc3)cs2)c1` the value was “inactive”; for `O=C(Nc1ccccc1)Nc1ccc(C(F)(F)F)cn1`, “inactive”.
Then `CCCCCOC(=O)NCCOC(=O)Nc1ccc(C(=O)OCC)cc1`, with “inactive”.
As to `CCOc1ccc(Br)cc1S(=O)(=O)Nc1ccc(S(=O)(=O)Nc2cc(C)on2)cc1`, the Potency result was “inactive”.
Then `Cc1ccc(Cc2nc(-c3cccc(C)c3)no2)cc1`, with 16.4 µM (active).
With `C[C@@H]1CN([C@H](C)CO)C(=O)c2cc(NC(=O)NC3CCCCC3)ccc2O[C@H]1CN(C)S(C)(=O)=O`, the Potency result was “inactive”.
For the compound `Cc1noc(C)c1C(=O)OC(C)C(=O)Nc1ccc2c(c1)OCO2` (stereo not given), the Potency result was “inactive”.
For the compound `C[C@H](CO)N1C[C@H](C)[C@@H](CN(C)S(=O)(=O)c2ccc(F)cc2)Oc2ccc(NC(=O)CCC(F)(F)F)cc2C1=O`, the Potency result is “inactive”.
Then `O=C(Nc1ccc(NC(=O)c2ccc3c(c2)OCO3)cc1)c1cccc(Cl)c1`, with “inactive”; and `O=C1CCC/C=C/C[C@@H](CC(=O)N(CCO)Cc2ccccc2)C(=O)NC[C@H](c2ccccc2)O1`, with “inactive”; and `N#CC(=C1SC=CS1)c1nc(-c2ccccc2)cs1`, with 5.8 µM (active).
For `Cc1cc(C(=O)COc2ccccc2Cl)c(C)n1C1CC1` the value was “inactive”; for `Clc1ccc(-n2nnnc2-c2cnc(-c3ccccn3)nc2-c2cccs2)cc1`, “inactive”.

These data come from PubChem BioAssay AID504466 (National Center for Advancing Translational Sciences (NCATS), 2011).
